These results are taken from PubChem BioAssay AID652053 (Broad Institute, 2013).

Each structure is given as a SMILES string. The whole screen tested about 1,300 compounds, of which about 930 (72%) were called active.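 Rule for the calls: active = fitted curve reaches 40% activation signal increase at or below the top valid tested concentration in every replicate test; inconclusive = replicate tests disagree in their calls; inactive = all replicate tests inactive, including effects opposite the expected signal rise.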 The set was probably picked from earlier hits. A selection follows. A call without a number means that no potency is given here. Potency and affinity values are given separately.

This test in a line: miR-122 inhibitors in Huh7 reporter cells, dose response, cell-based, Huh7 psiCHECK-miR122, Renilla luciferase, cherry-pick (AID 652053). As to conditions: 48 h; series mostly up to 35 µM.
`O=C(Nc1ccccc1Br)C1CCN(S(=O)(=O)c2cccs2)CC1`: the compound was classed as inactive.

For `Cc1cc(C)cc(NC(=O)C2CCN(c3nccs3)CC2)c1`, the result was inactive.

Consider `CN1C(=O)c2cc(NC(=O)Cc3cccs3)ccc2OC[C@@H]2O[C@@H](CC(=O)NCC3CCCCC3)CC[C@@H]21`, for which the call was inactive.

For the compound `CN1C(=O)c2cc(NC(=O)NC3CCCC3)ccc2OC[C@H]2O[C@@H](CC(=O)O)CC[C@H]21`, the call was inactive.

Take `Cc1ccc(-c2nc(CSCC(=O)NCCN3CCN(Cc4ccccc4)CC3)c(C)o2)cc1`: the compound was called inactive.

As for `Cc1ccc(CC(=O)N(Cc2ccccc2)c2ccccn2)cc1`, the compound was called inactive.

As for `CCCc1cc(=O)oc2cc(OCc3nn[nH]n3)ccc12`, the compound was classed as inactive.

For `COc1ccccc1CNC(=O)C[C@H]1CC[C@@H]2[C@H](COc3ccc(NS(=O)(=O)c4ccc(C)cc4)cc3C(=O)N2C)O1`, the compound was called inactive.

As to `COc1ccccc1CNC(=O)C[C@H]1CC[C@@H]2[C@@H](COc3ccc(NC(C)=O)cc3C(=O)N2C)O1`, the compound was called inactive.

With `COc1ccccc1CNC(=O)C[C@@H]1CC[C@@H]2[C@H](COc3ccc(NC(C)=O)cc3C(=O)N2C)O1`, the call was inactive.

Regarding `COc1ccccc1CNC(=O)C[C@@H]1CC[C@H]2[C@@H](COc3ccc(NS(=O)(=O)c4ccc(C)cc4)cc3C(=O)N2C)O1`, the result was inactive.

Consider `COc1ccccc1CNC(=O)C[C@@H]1CC[C@@H]2[C@H](COc3ccc(NS(=O)(=O)c4ccc(C)cc4)cc3C(=O)N2C)O1`, for which the compound was classed as inactive.

With `CCOCc1nnc(NS(C)(=O)=O)s1`, the outcome was inactive.

Consider `CS(=O)(=O)N1N=C(c2ccc(Cl)cc2)CC1c1cccs1` (stereo not given), for which the compound was called inactive.

With `Cc1cccc(-c2nnc(-c3cccc4ccccc34)o2)c1`, the compound was called inactive.

Regarding `c1ccc2c(c1)ccc1nnnn12`, the call was inactive.

As for `OC(COC(c1ccc(Cl)cc1)c1ccc(Cl)cc1)CN1CCCC1` (stereo not given), the call was inactive.

In the case of `COc1ccccc1CNC(=O)C[C@H]1CC[C@@H]2[C@@H](COc3ccc(NC(=O)Nc4ccc(F)c(F)c4)cc3C(=O)N2C)O1`, the compound was called inactive.

With `CC1CCCC(NC(=O)COC(=O)c2ccccc2NC(=O)c2ccco2)C1C` (stereo not given), the result was inactive.

Take `Nc1nonc1C(=O)N1CCCC1`: the compound was classed as inactive.

Take `COc1ccccc1N1CCN(C2CC(=O)N(c3cccc(Cl)c3)C2=O)CC1` (stereo not given): the call was inactive.

Turning to `CCOc1ccccc1N1CCN(C(=O)c2ccc3[nH]c(C)c(C)c3c2)CC1`, the compound was classed as inactive.

Regarding `COc1ccccc1N1CCN(C(=O)c2ccc(Cn3c(=O)[nH]c4ccsc4c3=O)cc2)CC1`, the compound was classed as inactive.

`O=C(CN(C1CCCCC1)S(=O)(=O)c1ccc(Cl)cc1)NCc1cccnc1`: the compound was classed as inactive.

As to `COC(=O)c1ccc(/C=N/OCC(=O)NC2CCCCCCC2)cc1`, the call was inactive.

Turning to `Cc1ccc(C)c(NC(=O)CSc2nnc(CCNC(=O)OC(C)(C)C)o2)c1`, the result was inactive.

In the case of `Cc1ccc2cc(-c3noc(C(C)(C)C)n3)c(=O)[nH]c2c1`, the call was inactive.

As to `CC(=O)c1cccc(NC(=O)NCc2cccs2)c1`, the compound was classed as inactive.

As for `O=c1c[n+]([O-])c2ccccc2n1OCc1c(F)cccc1F`, the compound was classed as inactive.

For `COc1ccc(-c2nc(SCc3ccccc3)n(S(C)(=O)=O)n2)cc1`, the result was inactive.

As to `COc1ccc(OCCCC(=O)NCCc2ccccc2)cc1`, the compound was called inactive.

As for `COc1ccc(S(=O)(=O)N2N=C(C)Oc3ccccc3C2=O)cc1`, the result was inactive.

For the compound `COc1ccc(NC(=O)CCN2C(=O)c3ccccc3C2=O)cc1`, the compound was called inactive.

In the case of `CC(=O)Nc1nonc1-n1nnc(C(=O)NCc2ccccc2)c1C`, the compound was classed as inactive.

Consider `O=C(CN(Cc1cccs1)S(=O)(=O)c1ccc(S(=O)(=O)NC2CCCCC2)cc1)Nc1ccccc1`, for which the compound was called inactive.

With `C=CCN=C1NN=C(c2ccc3c(c2)OCCO3)CS1`, the call was inactive.

Take `CC(=O)N1N=C(c2ccccc2)CC1c1cccs1` (stereo not given): the compound was classed as inactive.

`CCC(=O)N1[C@H](CN(C)C(C)=O)[C@@H](c2ccc(C3=CCCC3)cc2)[C@@H]1CO`: the outcome was inactive.

On to `C[C@@H]1CN([C@H](C)CO)C(=O)c2cc(NC(=O)Nc3cccc4ccccc34)ccc2O[C@@H]1CN(C)C(=O)Nc1ccccc1`, for which the outcome was inactive.

With `CCNc1nc(N)nc(Oc2ccc(OCCOc3ccccc3)nn2)n1`, the call was inactive.

With `CCOc1ccccc1NS(=O)(=O)N(C)C`, the compound was classed as inactive.

As to `C[C@@H]1CN([C@@H](C)CO)C(=O)c2cccc(NC(=O)Nc3ccccc3)c2O[C@H]1CN(C)Cc1ccc(C(=O)Nc2ccccc2N)cc1`, the call was inactive.

For `C[C@@H]1CN([C@H](C)CO)C(=O)c2cccc(NC(=O)Nc3ccccc3)c2O[C@H]1CN(C)Cc1ccc(C(=O)Nc2ccccc2N)cc1`, the compound was called inactive.

Regarding `C[C@H]1CN([C@@H](C)CO)C(=O)c2cccc(NC(=O)Nc3ccccc3)c2O[C@H]1CN(C)Cc1ccc(C(=O)Nc2ccccc2N)cc1`, the call was inactive.

On to `C[C@H](CO)N1C[C@H](C)[C@@H](CN(C)C(=O)NC2CCCCC2)Oc2ccc(NC(=O)Nc3cccc4ccccc34)cc2CC1=O`, for which the call was inactive.

As for `CC/C(=N\NC(=O)c1ccc2c(c1)OCO2)C12CC3CC(CC(C3)C1)C2`, the result was inactive.

Regarding `O=C(C(c1ccccc1)c1ccccc1)N1CCOCC1`, the result was inactive.

On to `COc1ccc(C(=O)Oc2ccc(C(=S)N3CCOCC3)cc2)cc1`, for which the call was inactive.

In the case of `COc1ccc(C(=O)Nc2nc3c(s2)CCCC3)cc1S(=O)(=O)N1CCCc2ccccc21`, the call was inactive.

Consider `C[C@H]1CN([C@@H](C)CO)C(=O)c2cc(C#CC(C)(C)O)cnc2O[C@H]1CN(C)Cc1cncnc1`, for which the outcome was inactive.

Turning to `CCCC#Cc1cnc2c(c1)C(=O)N([C@H](C)CO)C[C@H](C)[C@H](CN(C)C(=O)c1ccccc1)O2`, the call was inactive.

Turning to `COCC(=O)N(C)C[C@@H]1Oc2ncc(C#Cc3cccnc3)cc2C(=O)N([C@H](C)CO)C[C@H]1C`, the compound was called inactive.

For `C[C@@H]1CN([C@H](C)CO)C(=O)Cc2cc(NC(=O)Nc3cccc4ccccc34)ccc2O[C@@H]1CN(C)C(=O)NC1CCCCC1`, the outcome was inactive.

As for `O=C(NNC(=S)NC1CCCCC1)c1ccc2c(c1)OCO2`, the outcome was inactive.

`Cc1ccc(Cl)cc1NC(=S)N(CCCN1CCOCC1)Cc1ccccn1`: the compound was called inactive.

In the case of `COCCn1c(C)cc(C(=O)COC(=O)c2cc3c(s2)CCC3)c1C`, the result was inactive.

On to `O=C(OCc1ccccc1Cl)c1ccccc1C(=O)c1ccccc1`, for which the compound was classed as inactive.

On to `O=C(c1ccccc1)c1ccc(-c2ccc(O)cc2)cc1`, for which the compound was classed as inactive.

As for `COCC(=O)NC[C@H]1[C@H](c2ccccc2)[C@@H](CO)N1C(=O)c1ccccc1`, the call was inactive.

With `CC(=O)Nc1ccc(S(=O)(=O)NCCc2ccc(S(N)(=O)=O)cc2)cc1`, the compound was classed as inactive.
